G9a inh: qHTS Assay for Inhibitors of Histone Lysine Methyltransferase G9a; Histone-lysine N-methyltransferase EHMT2 (Homo sapiens), Q96KQ7; G9a H3K9 monomethylation, AlphaScreen, 2 h; Potency, µM (top dose mostly 102 µM), without a hit: at the top dose activity, negative = inhibition, most hits filed as inhibitors; 350,000 compounds, 8.8% hits; AID 504332, 2011; also: % is scaled to controls: 0 for no effect and ±100 for the full control effect; nearly all actives have a fitted effect of over 75% in size
Target sequence (Q96KQ7 913-1193 limits assumed): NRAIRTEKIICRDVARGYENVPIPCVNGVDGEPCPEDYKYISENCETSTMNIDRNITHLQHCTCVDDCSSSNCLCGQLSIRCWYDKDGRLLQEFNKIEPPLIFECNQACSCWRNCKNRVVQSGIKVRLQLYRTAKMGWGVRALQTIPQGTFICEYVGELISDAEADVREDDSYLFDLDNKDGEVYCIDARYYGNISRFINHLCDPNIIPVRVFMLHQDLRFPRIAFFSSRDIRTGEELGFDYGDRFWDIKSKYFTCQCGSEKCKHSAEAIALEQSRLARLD
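G9a (20 nM) preincubated 15 min RT with compounds, then 500 nM biotinylated H3K9 peptide and 20 uM SAM added; 2 h RT reaction. Monomethyl-H3K9 product detected by AlphaScreen with anti-H3K9me1 antibody, streptavidin donor and anti-rabbit IgG acceptor beads.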
JMJD2A Tudor: qHTS Assay for Inhibitors of JMJD2A-Tudor Domain; Potency, µM (highest dose often 114 µM), for the others: at the highest dose activity change, negative = inhibition, most hits filed as inhibitors; Lysine-specific demethylase 4A (Homo sapiens), O75164; 390,000 compounds, 4.4% hits; AlphaScreen JMJD2A-Tudor / H3K4me3 peptide binding; AID 504339, 2011; also: % is scaled to controls: 0 for no effect and ±100 for the full control effect; nearly all actives have a fitted effect of over 50% in size
Sfp inh: qHTS Assay for Inhibitors of Bacillus subtilis Sfp phosphopantetheinyl transferase (PPTase); 4'-phosphopantetheinyl transferase ffp (Bacillus subtilis), Q9F4F7; Biochemical Sfp PPTase activity, qHTS; Potency, µM, inactives show largest response in the series, negative = inhibition, most hits filed as inhibitors; 310,000 compounds, 3.5% hits; AID 1490, 2009;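 also: the enzyme is Sfp with the accession as filed and its product quenches rhodamine fluorescence; 0% = enzyme reaction without inhibitor and -100% = no enzyme wells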
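Step 1, compound plus 15 nM Sfp-PPTase, 15 min, room temperature. Step 2, add rhodamine-CoA (5 uM) and BHQ-2-YbbR (12.5 uM). Step 3, read 525/598 nm fluorescence at 0 and 30 min.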
HP1b chromo inh: HTS for Inhibitors of HP1-beta Chromodomain Interactions with Methylated Histone Tails | Potency, µM (highest dose often 114 µM), inactives show at the top dose activity change, negative = inhibition, hits mostly inhibitors | AlphaScreen HP1-beta / biotin-H3K9me3 peptide binding | AID 540317, 2011 | 390,000 compounds, 0.56% hits; also: nearly all actives have a fitted effect of over 70% in size
Target sequence (P83916 whole entry, looked up): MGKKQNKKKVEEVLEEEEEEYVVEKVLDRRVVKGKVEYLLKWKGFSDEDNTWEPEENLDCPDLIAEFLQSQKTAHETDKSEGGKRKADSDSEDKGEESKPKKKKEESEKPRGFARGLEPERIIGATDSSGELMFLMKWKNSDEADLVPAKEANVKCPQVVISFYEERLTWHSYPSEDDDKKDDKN
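HP1-beta protein (50 nM final) preincubated 30 min at room temperature with biotinylated H3(1-18)K9me3 peptide (50 nM) in PBS pH 7.4, 0.01% Tween-20, then compound added for 30 min. AlphaScreen streptavidin donor/nickel chelate acceptor beads (10 ug/mL final), 30 min dark, luminescence read.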
L3MBTL1 block: qHTS Assay for the Inhibitors of L3MBTL1; Lethal(3)malignant brain tumor-like protein 1 (Homo sapiens), Q9Y468; AlphaScreen L3MBTL1–H3K9me1 peptide binding; Potency, µM (series often up to 57.1 µM), without a hit: top-dose activity, negative = inhibition, actives largely listed as inhibitors; 230,000 compounds, 0.66% hits; AID 485360, 2010; also: % is scaled to controls: 0 for no effect and ±100 for the full control effect; nearly all actives have a fitted effect of over 60% in size
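L3MBTL1 50 nM + b-AHA-H3(1-15)K9me1 75 nM, 30 min RT; compound added, 30 min RT; streptavidin donor/Ni-chelate acceptor beads 10 ug/mL each final, 30 min RT dark; AlphaScreen read.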
BAZ2B block: qHTS Assay for Inhibitors of BAZ2B; AlphaScreen BAZ2B-H3K14Ac peptide displacement; Potency, µM (series often up to 114 µM), without a hit: top-dose activity change, negative = inhibition, actives largely listed as inhibitors; 360,000 compounds, 4.4% hits; also: % is scaled to controls: 0 for no effect and ±100 for the full control effect; nearly all actives have a fitted effect of over 60% in size
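Compounds, titrated to a top concentration of 110 uM, were incubated 30 min at room temperature with preformed BAZ2B/acetyl-K14 H3 peptide complex (50 nM each). Proximity signal was measured by AlphaScreen after 20 min with beads.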
An asterisk follows results filed as active; [ ] = dose if it differs, or a comment. Only some compounds are listed: those with a hit (about 12% of all), similar ones and a draw of the others. Calls follow the shape of the dose curve; as a rule, active = well fitted curve in the direction sought with a large enough effect; inconclusive = small, poorly fitted or top-dose-only effect, or another doubt; inactive = no such curve, though single readings can be large; an effect the other way counts as inactive or inconclusive. Potency is read from the fitted curve at half-maximal effect.

What do the screens show for `Cc1ccc(S(=O)(=O)NCCC(=O)N2CCC(C)CC2)cc1`?
G9a inh: 6.9%[59 µM]; JMJD2A Tudor: -11.0%; HP1b chromo inh: 29.8%; L3MBTL1 block: 3.2%; BAZ2B block: -6.1%

What do the screens show for `CC1=NN(c2ccccc2)C(=O)C1C(=O)c1ccccc1` (stereo not given)?
G9a inh: inconclusive; JMJD2A Tudor: inconclusive; Sfp inh: -8.5%; HP1b chromo inh: 0.0%; L3MBTL1 block: 1.7%; BAZ2B block: -36.6%

What do the screens show for `O=C(CCCSc1ccc(Cl)cc1)Nc1cc(S(=O)(=O)N2CCOCC2)ccc1O`?
G9a inh: inconclusive; JMJD2A Tudor: 56.2µM*; HP1b chromo inh: inconclusive; L3MBTL1 block: -4.8%; BAZ2B block: inconclusive

Results for COc1ccc(S(=O)(=O)c2c(O)c(C)cc(NS(=O)(=O)c3ccc(Cl)cc3)c2C(C)C)cc1 ?
G9a inh: -34.6%[59 µM]; JMJD2A Tudor: -22.8%; HP1b chromo inh: 13.3%; BAZ2B block: inconclusive

How did CC1CC(C)(C)N2C(=O)C3(Nc4ccccc4S3)c3cccc1c32 (stereo not given) do in these assays?
G9a inh: 44.7µM*; JMJD2A Tudor: 50.1µM*; Sfp inh: inconclusive; HP1b chromo inh: -1.5%; BAZ2B block: 50.1µM*

Results for c1ccc(-c2nc(-c3cccnc3)cs2)cc1 ?
G9a inh: 15.9%[0.501 µM]; JMJD2A Tudor: 4.0%; Sfp inh: -10.1%; HP1b chromo inh: 49.6%; BAZ2B block: 5.0%

What do the screens show for `CC(=O)Nc1cccc(CP(=O)(c2ccccc2)c2ccccc2)c1`?
G9a inh: -3.6%; JMJD2A Tudor: -10.8%; Sfp inh: 15.9%; HP1b chromo inh: 7.9%; L3MBTL1 block: 1.2%; BAZ2B block: -1.4%

Results for CC1=CC(=O)C(C(C)=Nc2ccccc2Cl)C(=O)O1 (stereo not given) ?
G9a inh: 50.1µM*; JMJD2A Tudor: inconclusive; Sfp inh: 19.1%; HP1b chromo inh: -11.6%; L3MBTL1 block: 2.8%; BAZ2B block: 0.6%

How did O=C(CSc1cccc(C(F)(F)F)c1)NC(=O)NCc1ccco1 do in these assays?
G9a inh: 11.1%[59 µM]; JMJD2A Tudor: 79.4µM*; Sfp inh: -20.7%; HP1b chromo inh: -0.6%; L3MBTL1 block: -28.6%; BAZ2B block: 50.1µM*

What do the screens show for `COCCCNCCOCCOc1c(OC)cccc1OC`?
G9a inh: -46.7%; JMJD2A Tudor: -7.7%; Sfp inh: 15.4%; HP1b chromo inh: 36.2%; L3MBTL1 block: 9.6%; BAZ2B block: 6.1%

What do the screens show for `CN(CC(=O)Nc1ccc(F)cc1)C(=O)CSc1ncccn1`?
G9a inh: -9.7%; JMJD2A Tudor: inconclusive; HP1b chromo inh: 39.2%; L3MBTL1 block: -1.1%; BAZ2B block: 7.7%

Results for CCc1nnc(NS(=O)(=O)c2ccc(NC(=O)CCC(=O)OC)cc2)s1 ?
G9a inh: -10.7%; JMJD2A Tudor: -0.6%; Sfp inh: -1.3%; HP1b chromo inh: 32.1%; L3MBTL1 block: -3.1%; BAZ2B block: inconclusive

How did COc1ccc2c(c1)C=C([C@@H]1C[C@H]3CN(c4ccccc4)C(=O)[C@]34CCCN14)CO2 do in these assays?
G9a inh: 56.2µM*; JMJD2A Tudor: inconclusive; Sfp inh: -4.3%; HP1b chromo inh: -12.7%; L3MBTL1 block: -27.1%; BAZ2B block: -25.8%
